Data published in PubChem BioAssay (NCI).
Where “and” joins values, the source holds several entries; their conditions need not be identical. Equal entries are not always repeated. About 83,000 compounds went through this panel and 20% of them were active in at least one assay; those are over-represented in the sample as a whole.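 Plates (96-well) were seeded with cells, treated with compound at one concentration, and incubated for 48 hours before percent growth was determined.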 Calls of active or inactive are those of the source. How the source made its calls: active means growth percent below 10; inactive means the rest.

Each compound was assayed on MDA-MB-468 breast (assay: NCI-60 one-dose screen, 48 h (100 = growth as untreated, 0 = no growth, -100 = all killed)). Details: 10 µM unless noted.
`O=C1CSC(c2ccccc2O)N1c1nnc(Cn2cnnc2)o1` (stereo unspecified) was tested, and the growth was 96.2% (inactive). With `COc1ccc(Cc2cnc(NC(=O)c3cc(C)oc3C)s2)cc1` the growth was 14.8% (inactive). For `O=C(C(=O)c1cc(Br)ccc1O)c1cc(Br)ccc1O`, the growth was 29.5% (inactive). With `Cc1c(CC(=O)Nc2ccccc2)nnn1-c1ccccc1` the growth was 117% (inactive). For `CS(=O)(=O)Nc1cncc(-c2ccc3ncnc(Nc4cncc(Cl)c4)c3c2)c1`, the growth was 16.7% (inactive). `O=C(/C(=C/c1ccc([N+](=O)[O-])cc1)c1ccccc1)c1ccccc1` was tested, and the growth was 51.4% (inactive). In the case of `CCOC(=O)c1cc2c(n1Cc1cc(OC)c(OC)c(OC)c1)-c1nc(N)sc1CCC2`, the growth is reported as 35.8% (inactive). `C=CC(=O)N1CC=C(c2cc3c(N[C@H](C)c4ccccc4)ncnc3[nH]2)CC1` was tested, and the growth was 33.3% (inactive). `COc1ccc(-c2nsc3c2NC(=O)CC3c2cccc(F)c2)cc1` (stereo unspecified) was tested, and the growth was 19.7% (inactive). With `Cc1ccc(NC(=S)NNC(=S)NNc2ccccc2)cc1C` the growth was 99.6% (inactive). With `O=c1oc2ccc(Cl)cc2c(=O)n1-c1ccc(Cl)cc1F` the growth was 2.01% (active). `CC1CC=CCC1C1OCC(C)(C)CO1` (stereo unspecified) was tested, and the growth was 105% (inactive). For `CS(=O)(=O)c1nccc(-c2c(-c3ccc(F)c(OCc4ccc(F)cc4)c3)nc3sccn23)n1`, the growth was -37.2% (active). In the case of `CC12O[C@H](C[C@@H](OC(=O)c3ccccc3)[C@H]1O)n1c3ccccc3c3c4c(c5c6ccccc6n2c5c31)C(=O)NC4=O`, the growth is reported as 81.1% (inactive). With `c1ccc(Nc2nnc(-c3cc(-c4cccnc4)n(-c4ccccc4)n3)s2)cc1` the growth was 104% (inactive). For `N#Cc1c2c([nH]c(=O)c1C(N)=O)CCCCC2`, the growth was 109% (inactive). `C=C1C(=O)O[C@H]2[C@H]1CC/C(COC(=O)NCc1nc3ccccc3[nH]1)=C\CC[C@@]1(C)O[C@@H]21` was tested, and the growth was 43.7% (inactive). With `C=C(C)[C@@H]1CC[C@]2(C(=O)N3CCN(C)CC3)CC[C@]3(C)[C@H](CC[C@@H]4[C@@](C)(CCC(=O)O)[C@H](C(=C)C)CC[C@]43C)[C@@H]12` the growth was 90.1% (inactive). For `Cc1csc2ccc(Cl)cc12`, the growth was 96.8% (inactive). With `O=C(COc1ccc(/C=C2\Cc3ccccc3C2=O)cc1)c1ccc(Cl)cc1` the growth was 111% (inactive). For `O=C(O)c1ccc(-n2c(=O)c3ccccc3c3ccccc3c2=O)cc1`, the growth was 105% (inactive). `COc1cc(Nc2nc3ccccc3nc2NS(=O)(=O)c2ccc(NC(=O)c3ccc(C)c(OC)c3)cc2)cc(OC)c1` was tested, and the growth was 72.6% (inactive) and -30.3% (active). For `O=c1ccn(C2OC(F)(CO)C(O)C2F)c(=O)[nH]1` (stereo unspecified), the growth was 126% (inactive). `CC/C=C/C/C=C/C/C=C/C/C=C/C/C=C/C/C=C/CCC(=O)Nc1ccn([C@@H]2O[C@H](CO)[C@@H](O)C2(F)F)c(=O)n1` was tested, and the growth was 21.5% (inactive). In the case of `COc1ccccc1Nc1cc(O)c2c(=O)cc(-c3ccccc3)oc2c1`, the growth is reported as -1.72% (active). In the case of `N=c1c(S(=O)(=O)c2ccccc2)cc2c(=O)n3ccccc3nc2n1CC1CCCO1` (stereo unspecified), the growth is reported as 121% (inactive). With `Cc1cc2cc3cc(C)c(N(C)C)cc3[n+](C)c2cc1N(C)C` the growth was 27.1% (inactive). With `C[N+]1(CCC[N+]2(C)C[C@@H]3[C@H](C2)[C@@H]2C=C[C@H]3C2)CCOCC1` (stereo partly specified) the growth was 108% (inactive). With `COc1ccc(CN2c3ccccc3Oc3ccccc32)cc1F` the growth was 44.3% (inactive). For `COCC(=O)Oc1cc(-c2ccc(C)cc2C)c(OC(=O)COC)c(-c2ccc(C)cc2C)c1`, the growth was -0.64% (active). With `COc1ccc(C2SC(C)C(=O)N2CCc2cccs2)cc1OC` (stereo unspecified) the growth was 48.1% (inactive). `O=C(N/N=C/c1ccncc1)c1ccccc1Nc1cccc(C(F)(F)F)c1` was tested, and the growth was 48.7% (inactive). For `COc1ccc(CCNc2nc3c(c(=O)n(Cc4ccc(Br)cc4)c(=O)n3C)n2C)cc1OC`, the growth was 109% (inactive). `COc1cc(C)ccc1Oc1nc(Nc2ccc(N3CCOCC3)cc2)ncc1NC(=O)Nc1cc(C(F)(F)F)cc(C(F)(F)F)c1` was tested, and the growth was 72.8% (inactive). In the case of `Cc1cc(N=Nc2ccc(C)c(N=Nc3cc(C)c(N)cc3N)c2)c(N)cc1N`, the growth is reported as 96.7% (inactive) and 60.3% (inactive). In the case of `CC[C@]1(O)CC2CN(CCc3c([nH]c4ccccc34)[C@@](C(=O)OC)(c3cc4c(cc3OC)N(C)[C@H]3[C@@](O)(C(=O)OC)[C@H](OC(C)=O)[C@]5(CC)C=CCN6CC[C@]43[C@@H]65)C2)C1` (stereo partly specified), the growth is reported as 16.1% (inactive).
